In general, AC50 refers to the midpoint of the concentration-response curve, whichever way the signal moves.

Where “and” joins values, the source holds several entries; their conditions need not be identical. Equal entries are not always repeated. Inconclusive results are not listed. Calls of active or inactive are those of the source. How the source made its calls: active means hit-call score of the fitted dose curve at least 0.9, where 1 is the maximum; inconclusive means response in the unintended direction; inactive means score below 0.9.

Consider 13 compounds from PubChem BioAssay (EPA / NIEHS).

The target of test [1] is zebrafish Thyroid Hormone Receptor beta (TRb), thrb (gene 30607) (UniProt Q9PVE4). The experiment in a line: ATG_zfTRb_XSP2: Attagene TRANS-FACTORIAL Multi-Species (XSP1) HepG2 Assay for zebrafish Thyroid Hormone Receptor beta (TRb) (AID 2283836).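 On AC50: potency for induction of reporter signal above DMSO so agonist direction.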 The method, boiled down:
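Fluorescence of labelled reporter cDNA fragments, separated by capillary electrophoresis, gives mRNA induction from exogenous NR-Gal4 chimeras in transiently transfected HepG2 cells after 24 h dosing; 3 nM 6-alpha-fluorotestosterone and 1.5 nM norgestrel included in the run.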

The target in test [2] is human Thyroid hormone Receptor alpha (TRa), THRA (gene 7067) (UniProt P10827). The experiment in a line: ATG_hTRa_XSP2: Attagene TRANS-FACTORIAL Multi-Species (XSP2) HepG2 Assay for human Thyroid hormone Receptor alpha (TRa) (AID 2283838). The method, boiled down:
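HepG2 cells transiently transfected with multiplexed GAL4-UAS reporter units and exogenous NR-GAL4 chimeras; 24 h chemical exposure with 3 nM 6-alpha-fluorotestosterone and 1.5 nM norgestrel present. Reporter mRNA measured by RT-PCR, FAM labelling, HpaI digestion, capillary electrophoresis; gain-of-signal versus DMSO.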

Test [3] relates to Sodium/Iodide Symporter (NIS), SLC5A5 (gene 6528). The experiment in a line: CPHEA_Stoker_NIS_Inhibition_RAIU: CPHEA's Radioactive Iodide Uptake (RAIU) Assay for Sodium/Iodide Symporter (NIS) Inhibition, Stoker and Laws Labs (AID 2283841). The method, boiled down:
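Iodide uptake read as CPM of intracellular 125I (final 329 pM) after 2 h room-temperature exposure in HEPES-buffered HBSS, pH 7.4. Human NIS-expressing HEK293T cells; six concentrations 0.001–100 uM, 0.5% DMSO, normalised to DMSO wells.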

Test [4] is described as follows: CPHEA_Stoker_NIS_Cytotoxicity: Cytotoxicity Assessment for CPHEA's Radioactive Iodide Uptake (RAIU) Assay for Sodium/Iodide Symporter (NIS) Inhibition, Stoker and Laws Labs (AID 2283897).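 On AC50: active means loss of ATP signal versus DMSO meaning cytotoxicity.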 The method, boiled down:
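CellTiter-Glo ATP luminescence gauged viability in HEK293T cells expressing human NIS after 2 h chemical exposure. Concentrations ran 0.001–100 uM in 0.5% DMSO; DMSO served as baseline for the loss-of-signal fit.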

Sequence of zebrafish Thyroid Hormone Receptor beta (TRb), thrb (gene 30607) (Q9PVE4 whole entry, looked up, the tested form may be a part): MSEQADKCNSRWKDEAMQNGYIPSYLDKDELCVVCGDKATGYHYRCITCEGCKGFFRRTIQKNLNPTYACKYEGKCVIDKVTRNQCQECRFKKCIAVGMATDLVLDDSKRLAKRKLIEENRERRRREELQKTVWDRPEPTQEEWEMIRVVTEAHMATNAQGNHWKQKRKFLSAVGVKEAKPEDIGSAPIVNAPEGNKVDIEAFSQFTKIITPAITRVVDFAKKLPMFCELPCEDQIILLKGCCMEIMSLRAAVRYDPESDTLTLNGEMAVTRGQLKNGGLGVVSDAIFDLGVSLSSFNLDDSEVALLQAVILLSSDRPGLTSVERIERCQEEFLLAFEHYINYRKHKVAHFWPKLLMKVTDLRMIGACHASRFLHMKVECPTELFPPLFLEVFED
Sequence of human Thyroid hormone Receptor alpha (TRa), THRA (gene 7067) (P10827 whole entry, looked up, the tested form may be a part): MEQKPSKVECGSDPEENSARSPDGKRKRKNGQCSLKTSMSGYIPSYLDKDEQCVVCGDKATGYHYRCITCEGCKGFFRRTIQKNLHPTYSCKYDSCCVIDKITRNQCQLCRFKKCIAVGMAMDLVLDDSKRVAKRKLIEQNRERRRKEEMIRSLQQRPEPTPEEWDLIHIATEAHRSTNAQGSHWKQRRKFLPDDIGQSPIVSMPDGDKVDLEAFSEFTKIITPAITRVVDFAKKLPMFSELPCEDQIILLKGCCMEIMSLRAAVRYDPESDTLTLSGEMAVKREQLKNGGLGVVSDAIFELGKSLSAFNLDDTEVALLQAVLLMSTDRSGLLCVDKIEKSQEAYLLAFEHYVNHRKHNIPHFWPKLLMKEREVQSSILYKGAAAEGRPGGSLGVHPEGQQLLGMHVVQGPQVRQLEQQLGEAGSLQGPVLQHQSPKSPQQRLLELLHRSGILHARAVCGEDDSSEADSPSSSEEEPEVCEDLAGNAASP

For `CCCN(CCOc1c(Cl)cc(Cl)cc1Cl)C(=O)n1ccnc1`, the outcome in test [1] and in test [2] was inactive. Further, the figures for the AC50 in test [3] and in test [4] were 76.5 µM (active) and 50 µM (active), respectively.
As for `CCCN(CCC)c1c([N+](=O)[O-])cc(C(F)(F)F)cc1[N+](=O)[O-]`, the call in test [1], in test [3] and in test [4] was inactive.
Turning to `CCC(C)(NC(=O)c1cc(Cl)c(C)c(Cl)c1)C(=O)CCl` (configuration not stated), the concentration at half-maximal activity (AC50) in test [3] was 31.4 µM (active). Moreover, the result in test [4] was inactive.
Regarding `O=S1OCC2C(CO1)C1(Cl)C(Cl)=C(Cl)C2(Cl)C1(Cl)Cl` (configuration not stated), the call in test [1] and in test [4] was inactive. For the same compound, in test [3], the AC50 is 50 µM (active).
Consider `CCN(CC)C(=O)SCc1ccc(Cl)cc1`, for which the AC50 in test [3] was 50 µM (active). The result in test [4] was inactive.
For `O=C1c2ccccc2C(=O)N1SC(Cl)(Cl)Cl`, in test [3], the AC50 was 11.6 µM (active). In addition, the result in test [4] was inactive.
As to `Oc1ccc(Cl)cc1Cc1ccccc1`, the half-maximal activity concentration (AC50) in test [1] is 10 µM (active); in test [3] it was 50 µM (active) and 11.2 µM (active) and 21.7 µM (active); in test [4], 24.9 µM (active) and 50 µM (active). The compound was called inactive in test [2].
With `COc1nn(CSP(=S)(OC)OC)c(=O)s1`, the outcome in test [3] and in test [4] was inactive.
Regarding `O=C(O)C(F)(F)C(F)(F)C(F)(F)C(F)(F)C(F)(F)C(F)(F)C(F)(F)F`, the compound was classed as inactive in test [1] and in test [3].
Take `C#CCN1C(=O)COc2cc(F)c(N3C(=O)C4=C(CCCC4)C3=O)cc21`: the half-maximal activity concentration (AC50) in test [3] and in test [4] was 50 µM (active) in each case.
In the case of `CCOC1Oc2ccc(OS(C)(=O)=O)cc2C1(C)C` (configuration not stated), the result in test [3] and in test [4] was inactive.
In the case of `CCC(C)Nc1c([N+](=O)[O-])cc(C(C)(C)C)cc1[N+](=O)[O-]` (configuration not stated), the outcome in test [3] and in test [4] was inactive.
`CC1(C)C(C=C(Cl)Cl)C1C(=O)OC(C#N)c1ccc(F)c(Oc2ccccc2)c1` (configuration not stated): the result in test [1] and in test [4] was inactive.
